DT40 TDP1 no CPT – qHTS for Inhibitors of human tyrosyl-DNA phosphodiesterase 1 (TDP1): qHTS in cells in absence of CPT; AID 686978, 2013; DT40 Tdp1-/- hTDP1 cells, no CPT, ATP luminescence, 48 h; 420,000 tested, 15% active; Potency, µM (series often up to 46.2 µM), hits mostly inhibitors; note: nearly all actives have a fitted effect of over 55% in size
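Chicken DT40 Tdp1-/- cells complemented with human TDP1, screened without camptothecin (DMSO vehicle only), 400 cells/well. Compounds pin-transferred, cells incubated at 37 °C for at least 48 hr. Growth read as ATP-dependent luminescence (CellTiter-Glo, 30 min at RT).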
HT1080 IDH1KD tx – qHTS for induction of synthetic lethality in tumor cells producing 2HG: qHTS for the HT-1080-IDH1KD cell line. HT-1080 IDH1 knockdown viability, ATP luminescence, 48 h. Potency, µM (doses to about 46.1 µM), actives largely listed as cytotoxic. 360,000 tested, 2% active
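Knockdown cells (IDH1KD HT-1080) received compounds 2 h after plating at 750 cells/well and were kept 48 h at 37 °C in 5% FBS RPMI. A CellTiter-Glo luminescence read gave % activity for curve fitting.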
TDP1 cell CPT – qHTS for Inhibitors of human tyrosyl-DNA phosphodiesterase 1 (TDP1): qHTS in cells in presence of CPT; AID 686979, 2013; Potency, µM (highest dose often 46.2 µM), actives largely listed as inhibitors; chicken DT40 Tdp1-/-;hTDP1 cells + 20 nM CPT, ATP luminescence, 48 h; 420,000 tested, 12% active; note: nearly all actives have a fitted effect of over 55% in size
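Chicken DT40 Tdp1-/- cells complemented with human TDP1, 400 cells/well, exposed to compounds plus 20 nM camptothecin for at least 48 h at 37 C; viability read as ATP content by CellTiter-Glo luminescence.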
HT1080-NT tox – qHTS for induction of synthetic lethality in tumor cells producing 2HG: qHTS for the HT-1080-NT fibrosarcoma cell line; HT-1080-NT fibrosarcoma viability, CellTiter-Glo ATP luminescence, 48 h; 360,000 tested, 1.6% active; AID 686970, 2013; Potency, µM (highest dose often 46.1 µM), actives largely listed as cytotoxic;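 note: NT is the 2HG producing partner of a matched IDH1 knockdown line; nearly all actives have a fitted effect of over 55% in size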
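Fibrosarcoma NT cells, 750 per well in 5% FBS RPMI, were exposed to compound for 48 hours. Viability: CellTiter-Glo luminescence.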
IL1B secr inh – qHTS for Inhibitors of Inflammasome Signaling: IL-1-beta AlphaLISA Primary Screen. THP-1 LPS/ATP IL-1B secretion, AlphaLISA, 16 h; hits give low values. activity change, % at 57.5 µM. 360,000 tested, 4.7% active. AID 743279, 2014; in the data active = activity change below about -50%; inconclusive = mostly about -30% to -49%
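THP-1 cells pretreated 1 hr with compounds (up to 57.5 uM final), then stimulated with LPS (250 ng/mL final) plus ATP (1.25 mM final); secreted IL-1B measured by AlphaLISA after 16 hr, decreased signal indicating inhibition.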
Of the large screens only hits and unclear results are named; the others gave an inactive call. This is a sample that favours compounds with a hit; in the whole collection about 19% have one here. Unless noted, calls come from the whole dose curve; as a rule, active = well fitted curve in the direction sought with a large enough effect; inconclusive = small, poorly fitted or top-dose-only effect, or another doubt; inactive = no such curve, though single readings can be large; an effect the other way counts as inactive or inconclusive.

CCN(C(=O)CSc1nc(C)nc2sc3c(c12)CCC3)C1CCS(=O)(=O)C1 (stereo unspecified)	DT40 TDP1 no CPT 21µM, TDP1 cell CPT inconclusive
CN(C)C(=O)c1cccc(COc2ccc(N3C(N)=NC(N)=NC3(C)C)cc2Cl)c1	DT40 TDP1 no CPT 0.164µM, HT1080 IDH1KD tx inconclusive, TDP1 cell CPT 0.0184µM, HT1080-NT tox 0.0082µM
COc1cc(NC(=O)CCCN2C(=O)NC(C)(C)C2=O)cc(OC)c1	none
Cc1cc(=O)oc2cc(NC(=O)c3cccc(S(C)(=O)=O)c3)ccc12	DT40 TDP1 no CPT inconclusive, IL1B secr inh -52.5
CC(C)OC(=O)CC(=O)CSc1nc(-c2ccc(F)cc2)cc(-c2ccccc2)c1C#N	DT40 TDP1 no CPT inconclusive
COc1ccc(S(=O)(=O)N2CCC3(CC2)OCCN3S(=O)(=O)c2c(C)cc(C)cc2C)cc1	DT40 TDP1 no CPT 8.2µM, TDP1 cell CPT 13µM
CS(=O)(=O)c1ccc(Cl)c(NC(=O)c2ccc(-n3cncn3)c([N+](=O)[O-])c2)c1	none
COc1ccc(CCNC(=O)c2cc(-c3ccc(C)cc3)nc3n[nH]c(-c4ccccc4)c23)cc1OC	none (no result: HT1080 IDH1KD tx, HT1080-NT tox, IL1B secr inh)
COc1ccc(/C=c2\s/c(=C/C(=O)c3ccc(C)cc3)[nH]c2=O)cc1OC	DT40 TDP1 no CPT 18µM, TDP1 cell CPT inconclusive
C=CCNC(=O)C1COc2ccccc2O1 (stereo unspecified)	none
CCOC(=O)c1[nH]c2ccc(OC)cc2c1NC(=O)OC	none
C[C@H]1CN=C(N(C)C)N1CCCC1CCCC1	DT40 TDP1 no CPT 12µM, TDP1 cell CPT 16µM, IL1B secr inh inconclusive
O=C(NCCNCc1ccccn1)c1ccco1	none
CCOC(=O)N1CCC(N2C(=O)c3ccc(C(=O)Nc4cccc(OC)c4)cc3C2=O)CC1	DT40 TDP1 no CPT inconclusive, TDP1 cell CPT inconclusive
O=c1c2cc3c(=O)n(-c4ccccc4O)c(=O)c3cc2c(=O)n1-c1ccccc1O	HT1080 IDH1KD tx inconclusive, HT1080-NT tox inconclusive
CCOC(=O)c1ccc(NC(=O)c2ccccc2N(C)S(=O)(=O)c2ccccc2)cc1	DT40 TDP1 no CPT inconclusive, TDP1 cell CPT 18µM
CCOC(=O)c1c(Nc2ccc(OC)cc2)nnc(-c2ccccc2)c1-c1ccccc1	DT40 TDP1 no CPT 23µM, TDP1 cell CPT 23µM (no result: HT1080 IDH1KD tx, HT1080-NT tox, IL1B secr inh)
Cc1cc(C(=O)NCc2ccco2)cs1	none
CCO[C@@H]1OC(C(=O)NC2CC2)=C[C@H](c2ccc(C(F)(F)F)cc2)[C@H]1CCCO	DT40 TDP1 no CPT inconclusive, TDP1 cell CPT inconclusive
CCOC(=O)c1c(C)oc2ncnc(NCCc3ccccc3)c12	DT40 TDP1 no CPT 23µM, TDP1 cell CPT 21µM (no result: HT1080 IDH1KD tx, HT1080-NT tox, IL1B secr inh)
Cc1ccc2nc(SCC(=O)NC3CCCc4ccccc43)[nH]c2c1 (stereo unspecified)	DT40 TDP1 no CPT 16µM, HT1080 IDH1KD tx inconclusive, TDP1 cell CPT 21µM, HT1080-NT tox inconclusive
CCOc1ccc(NC(=O)CN2C(=O)C(c3ccccc3)=NC23CCC(C)CC3)cc1 (stereo unspecified)	DT40 TDP1 no CPT 16µM, TDP1 cell CPT 16µM (no result: HT1080 IDH1KD tx, HT1080-NT tox, IL1B secr inh)
CCO[C@@H]1OC(C(=O)N2CCN(Cc3ccccc3)CC2)=C[C@H](C)[C@H]1CCCO	none
CC(C)CNc1nc2c(c(=O)n(C)c(=O)n2C)n1Cc1cccc(Br)c1	DT40 TDP1 no CPT 23µM, TDP1 cell CPT 21µM
Cc1ccc(S(=O)(=O)N2CCCCCC2)cc1[N+](=O)[O-]	DT40 TDP1 no CPT 10µM, TDP1 cell CPT inconclusive
CCn1ccc2c(OCC(=O)Nc3ccc(OC)cc3OC)cccc2c1=O	DT40 TDP1 no CPT 6.51µM, TDP1 cell CPT inconclusive (no result: HT1080 IDH1KD tx, HT1080-NT tox, IL1B secr inh)
COCCNC(=S)N1CCc2cc(OC)c(OC)cc2C1COc1ccc(F)cc1 (stereo unspecified)	DT40 TDP1 no CPT inconclusive, HT1080 IDH1KD tx inconclusive, TDP1 cell CPT inconclusive
Cc1ccc(N(CC(=O)N2CCN(Cc3ccccc3)CC2)S(C)(=O)=O)cc1C	none
COc1ccc2c(c1)cc1c(=O)n(CC(=O)NC3CCCCC3)nc(C)n12	none (no result: HT1080 IDH1KD tx, HT1080-NT tox, IL1B secr inh)
Cc1noc(C)c1COc1ccccc1C(=O)Nc1ccc(C(N)=O)cc1	none
CCc1ccc(S(=O)(=O)c2cn(CC)c3cc(N4CCOCC4)c(F)cc3c2=O)cc1	DT40 TDP1 no CPT inconclusive, TDP1 cell CPT 15µM (no result: HT1080 IDH1KD tx, HT1080-NT tox, IL1B secr inh)
Cn1c(NCCc2ccncc2)nc2cc(-c3ccsc3)sc2c1=O	DT40 TDP1 no CPT 13µM, TDP1 cell CPT 21µM, HT1080-NT tox inconclusive
COc1ccc(/C=C(\NC(=O)c2ccccc2)C(=O)N2CCN(C)CC2)cc1OC	none
Cc1c(C(=O)N2CCOCC2)sc2ncnc(N3CCc4ccccc4C3)c12	DT40 TDP1 no CPT 12µM, TDP1 cell CPT 12µM
O=C(C1CCN(S(=O)(=O)c2cccnc2)CC1)N1CCN(c2ccccc2Cl)CC1	DT40 TDP1 no CPT 21µM, TDP1 cell CPT inconclusive
Cc1ccc(-c2oc3ccccc3c(=O)c2O)cc1	DT40 TDP1 no CPT 16µM, TDP1 cell CPT 26µM, HT1080-NT tox inconclusive
c1ccc(Cn2c[n+](Cc3ccccc3)c3ccccc32)cc1	DT40 TDP1 no CPT 2.91µM, HT1080 IDH1KD tx inconclusive, TDP1 cell CPT 3.26µM, HT1080-NT tox inconclusive
CN(C)c1ccc(NC(=O)c2ccc(Cn3cc([N+](=O)[O-])cn3)cc2)cc1	DT40 TDP1 no CPT inconclusive, HT1080 IDH1KD tx inconclusive, TDP1 cell CPT inconclusive
CC1CCN(S(=O)(=O)c2ccc3c(ccn3CC(=O)NCc3ccccc3F)c2)CC1	DT40 TDP1 no CPT inconclusive, TDP1 cell CPT 21µM (no result: HT1080 IDH1KD tx, HT1080-NT tox, IL1B secr inh)
C/C(=N\NC(=O)c1ccncc1)c1cc2ccccc2o1	none
CC(C)OCc1cc(CN2CCN(c3cccc(C(F)(F)F)c3)CC2)c(O)c2ncccc12	DT40 TDP1 no CPT 4.6µM, TDP1 cell CPT 4.6µM (no result: HT1080 IDH1KD tx, HT1080-NT tox, IL1B secr inh)
COc1cc(CN2CCOc3ccc(CN4CCC(Oc5cccnc5)CC4)cc3C2)ccc1F	DT40 TDP1 no CPT 20.6µM, TDP1 cell CPT inconclusive (no result: HT1080 IDH1KD tx, HT1080-NT tox, IL1B secr inh)
COc1ccc(OCCN2CCC(C(=O)NC(c3ccc(F)cc3)c3ncccc3C)CC2)cc1 (stereo unspecified)	DT40 TDP1 no CPT 16.4µM, HT1080 IDH1KD tx inconclusive, TDP1 cell CPT inconclusive, HT1080-NT tox inconclusive
CN(C(=O)c1ccc(NC(=O)Cc2ccc(NC(=O)C3CCN(C(=O)C4CCC4)CC3)cc2)cc1)C1CC1	IL1B secr inh inconclusive
Fc1ccccc1OCC1CCCN(Cc2nc(CC3CC3)no2)C1 (stereo unspecified)	none
Cc1ccc(NC(=S)NC(NC(=O)c2ccco2)C(Cl)(Cl)Cl)cc1 (stereo unspecified)	DT40 TDP1 no CPT inconclusive, HT1080 IDH1KD tx inconclusive, TDP1 cell CPT 16.4µM, HT1080-NT tox inconclusive

High-throughput results as filed in PubChem.
